Assay results taken from PubChem BioAssay AID1376 (SRMLSC, 2008).
The campaign covered roughly 220,000 compounds. About 530 (0.24%) were called active. Only a selection was taken, and actives are over-represented in it overall. Entries with a potency or affinity are not part of this list. Values without a mark were called inactive. Cut-off read from the data, not from the text of the source: active = inhibition above about 13%; inconclusive = no clear call, values can overlap the other calls; inactive = below that.

target: Bifunctional protein GlmU (Mycobacterium tuberculosis (strain ATCC 25618 / H37Rv)) (UniProt P9WMN3); assay: inhibition of mycobacterial GlmU enzyme – biochemical, glucosamine-1-phosphate acetyltransferase (AID 1376);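 note: 0% = complete reaction with vehicle and 100% = reaction without substrate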; settings: M. tuberculosis GlmU acetyltransferase enzyme assay; stronger effect = higher value;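 tested at 30 µM in the primary screen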
Sequence (P9WMN3 whole entry, looked up): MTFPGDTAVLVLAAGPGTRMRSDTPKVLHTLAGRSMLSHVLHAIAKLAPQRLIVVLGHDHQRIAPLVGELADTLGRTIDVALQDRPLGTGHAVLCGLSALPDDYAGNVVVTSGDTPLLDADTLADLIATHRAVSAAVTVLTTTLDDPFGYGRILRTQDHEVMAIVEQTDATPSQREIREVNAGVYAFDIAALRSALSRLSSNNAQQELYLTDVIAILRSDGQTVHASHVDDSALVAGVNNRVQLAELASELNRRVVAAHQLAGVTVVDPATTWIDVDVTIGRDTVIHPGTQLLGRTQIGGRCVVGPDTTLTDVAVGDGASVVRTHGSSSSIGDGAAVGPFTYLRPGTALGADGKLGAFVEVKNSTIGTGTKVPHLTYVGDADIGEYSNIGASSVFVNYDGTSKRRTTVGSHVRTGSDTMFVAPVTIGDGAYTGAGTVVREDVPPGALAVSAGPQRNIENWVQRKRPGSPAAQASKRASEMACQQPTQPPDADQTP

Structure (SMILES) | inhibition
CN(C(=O)CCc1nnc(Cc2ccc(-c3ccccc3)cc2)o1)C1CCOCC1 | 2.22%
COc1cccc(OCC(Cn2cnc3ccccc32)OC(C)=O)c1 (stereo unspecified) | -0.44%
Cc1ccc(SCc2cc(=O)[nH]c(N3CCN(C)CC3)n2)cc1 | 2.83%
Nc1c(C(=O)Nc2nc3ccccc3s2)sc2nc(-c3cccs3)ccc12 | -1.14%
O=C(CS(=O)(=O)Cc1ccccc1)Nc1ccccc1Cl | -1.63%
Cc1ccnc(SCc2cn3c(C)cc(C)nc3n2)n1 | -0.65%
COc1ccccc1NC=C1C(=O)OC2(CCCCC2)OC1=O | 13.1% (active)
COC(=O)c1ccc2c(=O)sc(N3CCC(C(N)=O)CC3)nc2c1 | -0.93%
Cc1nc(S/C(=C/c2ccc(-c3ccc(C(=O)O)cc3)o2)C(=O)O)n[nH]1 | 11.3%
COC(=O)c1c(C)n(-c2ccc(C)cc2)c2ccc(O)cc12 | -3.11%
C=CCn1c(COc2ccccc2)nnc1SCC(=O)Nc1ccc(S(N)(=O)=O)cc1 | 0.44%
CSc1nccc(-c2c(-c3ccc(Cl)cc3)noc2C)n1 | 2.51%
COc1cc(NC(=O)c2cc3nc(-c4ccccc4)cc(-c4ccccc4)n3n2)cc(OC)c1OC | -2.98%
O=C1CCN(c2ncccc2[N+](=O)[O-])CC1 | -2.93%
O=C(NCc1ccc(F)cc1)c1ccc(CS(=O)(=O)Cc2ccc(F)cc2)o1 | 0.32%
O=C(NC12CC3CC(CC(C3)C1)C2)c1cncc(O)c1 | 14.9% (active)
O=C(CSc1nnc(-c2ccncc2)o1)NC1C2CC3CC(C2)CC1C3 (stereo unspecified) | 1.35%
O=C(O)c1cccc(NC(CNS(=O)(=O)c2ccc(Cl)cc2)c2ccccc2)c1 (stereo unspecified) | 3.6%
COc1cc(N=c2ssnc2Cl)cc(OC)c1 | 12.8%
CCC(c1c(C)[nH]oc1=O)c1c(C)[nH]oc1=O | 13.4% (active)
O=C(O)c1cc2sccc2s1 | 1.23%
CCOC(=O)C1Nc2c(F)cc(C)cc2C2C=CCC12 (stereo unspecified) | 3.49%
COc1ccc(-c2noc3c2-c2nc(-c4ccc(C)cc4)sc2CC3)cc1 | 6.62%
COc1ccc(S(=O)(=O)NC2CC(C)(C)NC(C)(C)C2)c(C)c1C | 13.6% (active)
COc1ccc(NC(=O)N(Cc2cccs2)Cc2cc3cc4c(cc3[nH]c2=O)OCO4)cc1 | 1.28%
S=c1[nH]nc(-c2ccccc2)n1/N=C/C=C/c1ccco1 | 6.1%
